Measured values from PubChem BioAssay (NCATS).
Active and inactive are the calls of the source. Unless noted, calls come from the whole dose curve; as a rule, active = well fitted curve in the direction sought with a large enough effect; inconclusive = small, poorly fitted or top-dose-only effect, or another doubt; inactive = no such curve, though single readings can be large; an effect the other way counts as inactive or inconclusive.

Columns and labels:
[1] = target: Pyruvate kinase (Leishmania mexicana) (UniProt Q27686); test: qHTS Validation Assay for Inhibitors of Leishmania Mexicana Pyruvate Kinase (AID 945)
Pyruvate kinase (Leishmania mexicana), sequence (Q27686 2-499 E452W): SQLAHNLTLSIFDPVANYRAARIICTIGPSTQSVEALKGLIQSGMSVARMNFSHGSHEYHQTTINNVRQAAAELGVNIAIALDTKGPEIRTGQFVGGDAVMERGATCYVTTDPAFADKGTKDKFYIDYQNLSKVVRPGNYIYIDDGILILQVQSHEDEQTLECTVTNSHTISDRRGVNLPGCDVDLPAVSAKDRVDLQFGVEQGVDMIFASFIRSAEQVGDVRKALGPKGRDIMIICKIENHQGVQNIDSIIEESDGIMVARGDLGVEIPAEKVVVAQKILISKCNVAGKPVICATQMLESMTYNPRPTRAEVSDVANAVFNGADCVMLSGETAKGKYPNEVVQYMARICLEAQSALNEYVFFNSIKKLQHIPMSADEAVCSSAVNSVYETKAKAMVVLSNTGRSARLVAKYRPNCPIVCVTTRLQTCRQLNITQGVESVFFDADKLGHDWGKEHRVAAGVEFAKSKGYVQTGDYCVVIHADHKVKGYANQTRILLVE
Outline: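 Purified LmPYK (E451W mutant, 0.2 nM) was incubated 1 h at room temperature with 0.5 mM PEP and 0.1 mM ADP in 50 mM imidazole pH 7.2, 50 mM KCl, 7 mM MgCl2; ATP formed was read by PKLight luminescence, normalized to DMSO wells.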

[2] = target: Pyruvate kinase PKM (Homo sapiens) (UniProt P14618); test: qHTS Assay for Activators of Human Muscle Pyruvate Kinase (AID 954; active = well fitted curve in the direction sought with a large enough effect, not every such curve was filed as active)
Pyruvate kinase PKM (Homo sapiens), sequence (P14618 whole entry, looked up): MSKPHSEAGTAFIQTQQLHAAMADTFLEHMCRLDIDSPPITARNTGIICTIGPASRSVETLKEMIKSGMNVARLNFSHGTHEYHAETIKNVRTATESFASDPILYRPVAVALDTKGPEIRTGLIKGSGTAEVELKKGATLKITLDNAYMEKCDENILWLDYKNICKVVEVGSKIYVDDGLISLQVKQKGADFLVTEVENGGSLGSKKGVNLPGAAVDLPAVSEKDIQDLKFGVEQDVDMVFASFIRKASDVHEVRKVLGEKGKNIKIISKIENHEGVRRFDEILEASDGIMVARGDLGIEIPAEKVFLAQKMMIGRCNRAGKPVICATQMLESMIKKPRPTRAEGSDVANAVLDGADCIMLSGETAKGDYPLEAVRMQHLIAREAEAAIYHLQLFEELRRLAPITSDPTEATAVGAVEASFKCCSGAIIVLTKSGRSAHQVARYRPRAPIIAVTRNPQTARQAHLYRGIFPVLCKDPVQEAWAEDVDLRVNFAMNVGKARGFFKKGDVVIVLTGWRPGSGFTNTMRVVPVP
Outline: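 A coupled luminescent readout tracked ATP made from ADP by purified PKM2. Final conditions included 0.1 nM enzyme, PEP and ADP at 0.5 and 0.1 mM, pH 7.2 imidazole buffer with BSA, and a one-hour room-temperature reaction.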

[3] = target: Alpha-galactosidase (Coffea arabica) (UniProt Q42656); test: Counterscreen for Glucocerebrosidase Inhibitors: qHTS Assay for Coffee Bean alpha-Galactosidase at pH 4.5 (AID 957); note: series mostly up to about 77 µM
Alpha-galactosidase (Coffea arabica), sequence (Q42656 whole entry, looked up): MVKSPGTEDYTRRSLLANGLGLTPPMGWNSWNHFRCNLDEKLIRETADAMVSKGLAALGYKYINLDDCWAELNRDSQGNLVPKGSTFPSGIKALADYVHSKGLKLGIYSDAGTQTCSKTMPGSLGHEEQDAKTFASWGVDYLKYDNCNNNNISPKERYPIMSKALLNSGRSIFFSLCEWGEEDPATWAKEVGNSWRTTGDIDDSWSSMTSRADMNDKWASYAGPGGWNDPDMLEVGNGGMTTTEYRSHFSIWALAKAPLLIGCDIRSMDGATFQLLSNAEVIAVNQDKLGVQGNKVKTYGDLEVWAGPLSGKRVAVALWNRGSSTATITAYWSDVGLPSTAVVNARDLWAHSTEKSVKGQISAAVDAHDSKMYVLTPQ
Outline: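 Quantitative HTS of compounds (0.7 nM to 77 uM) against coffee bean alpha-galactosidase at pH 4.5, measuring 4-methylumbelliferone fluorescence released from 80 uM substrate.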

[4] = target: alpha-glucosidase (Oryza sativa, rice) (UniProt Q653V4); test: Counterscreen for Glucocerebrosidase Inhibitors: qHTS Assay for Rice alpha-Glucosidase at pH 5.0 (AID 997)
Outline: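 Endpoint fluorogenic assay at pH 5.0: compounds (0.7 nM to 77 uM) titrated against 4 nM rice enzyme and 400 uM 4-MU-alpha-glucoside for 20 min at room temperature; NaOH/glycine stop, read ex 365/em 440 nm, Hill-fitted AC50.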

[5] = target: Alpha-galactosidase (Coffea arabica) (UniProt Q42656); test: Counterscreen for Glucocerebrosidase Inhibitors: qHTS Assay for Coffee Bean alpha-Galactosidase at pH 5.9 (AID 998)
Outline: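 Enzyme 2 nM + cpd (0.7 nM–77 uM titration) + 4-MU-alpha-Gal 80 uM, pH 5.9 citrate/Tween-20, RT 20 min, NaOH/glycine stop pH 10, fluor 365/440. Normalized to no-enzyme and full-activity controls; Hill-fit AC50.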

Measured: outcome

O=C(O)[C@H]1CCN1
inactive: [1] | [2] | [3] | [4] | [5]

C[C@@H](Cc1ccc(O)cc1)NC[C@@H](O)c1cc(O)cc(O)c1
inactive: [1] | [2] | [3] | [4] | [5]

COc1ccc2c(c1)[C@]13CCCC[C@@H]1[C@H](C2)NCC3
inactive: [1] | [2] | [3] | [4] | [5]

C[C@@]12CC[C@H]3[C@@H](CC=C4C[C@H](OS(=O)(=O)O)CC[C@]43C)[C@H]1CCC2=O
inactive: [1] | [2] | [3] | [4] | [5]

COc1ccc2c3c1O[C@@H]1C(=O)CC[C@@]4(O)[C@@H](C2)N(CC2CC2)CC[C@]314
inactive: [1] | [2] | [3] | [4] | [5]

C[C@]12CC[C@H](O)C[C@@H]1CC[C@H]1[C@H]2CC[C@]2(C)[C@H](C(=O)CO)CC[C@@H]12
inactive: [1] | [2] | [3] | [4] | [5]

N[C@H](CCl)C(=O)O
inactive: [1] | [2] | [3] | [4] | [5]

C[N+]1(C)C2CC(OC(=O)C(CO)c3ccccc3)CC1[C@@H]1O[C@H]21 (stereo not given in full)
inactive: [1] | [2] | [3] | [4] | [5]

COc1ccc2c(c1O)-c1cccc3c1[C@H](C2)N(C)CC3
inactive: [1] | [2] | [3] | [4] | [5]

Oc1ccc2c3c1O[C@@H]1c4[nH]c5c(c4C[C@@]4(O)[C@@H](C2)N(CC2CC2)CC[C@]314)C[C@]1(O)[C@@H]2Cc3ccc(O)c4c3[C@@]1(CCN2CC1CC1)[C@H]5O4
inactive: [1] | [2] | [3] | [4] | [5]

COc1cc([C@@H](O)CN)ccc1O
inactive: [1] | [2] | [3] | [4] | [5]

C[N+]1(C)CCc2cc3c(cc2[C@@H]1[C@@H]1OC(=O)c2c1ccc1c2OCO1)OCO3
inactive: [1] | [2] | [3] | [4] | [5]

CO[C@@H]1CC=C2CCN3CCC4=C(CC(=O)OC4)[C@]23C1
inactive: [1] | [2] | [3] | [4] | [5]

C[C@]12CC[C@H](O)CC1=CC[C@@H]1[C@H]2CC[C@]2(C)C(=O)CC[C@H]12
inactive: [1] | [2] | [3] | [4] | [5]

C[C@@]12CC[C@H]3[C@@H](CC[C@@H]4C[C@H](O)CC[C@]43C)[C@H]1CC[C@H]2O
inactive: [1] | [2] | [3] | [4] | [5]

CCn1cnc2c(Nc3cccc(Cl)c3)nc(N[C@@H]3CCCC[C@H]3N)nc21
inactive: [1] | [2] | [3] | [4] | [5]

CC(C)C[C@H](NP(=O)(O)O[C@@H]1O[C@@H](C)[C@@H](O)[C@@H](O)[C@H]1O)C(=O)N[C@@H](Cc1c[nH]c2ccccc12)C(=O)O
inactive: [1] | [2] | [3] | [4] | [5]

C=CCN1CC[C@]23c4c5ccc(O)c4O[C@@H]2/C(=N/NC(=O)c2ccccc2)CC[C@@]3(O)[C@H]1C5
inactive: [1] | [2] | [3] | [4] | [5]

C[C@@H]1Cc2cc3c(cc2C(c2ccc(N)cc2)=NN1)OCO3
inactive: [1] | [2] | [3] | [4] | [5]

CC(=O)c1c(O)c(C)c(O)c(Cc2c(O)c3c(c(C(=O)/C=C\c4ccccc4)c2O)OC(C)(C)C=C3)c1O
inactive: [1] | [2] | [3] | [4] | [5]

O=C(O)[C@H]1[C@H](C(=O)O)[C@H]2CC[C@@H]1O2
inactive: [1] | [2] | [3] | [4] | [5]

COc1cc(C[C@H](C)N)c(OC)cc1I
inactive: [1] | [2] | [3] | [4] | [5]

NC[C@H](O)c1cc(O)c(O)cc1F
inactive: [1] | [2] | [3] | [4] | [5]

CC(=O)[C@@H]1CC[C@H]2[C@H]3CC[C@H]4C[C@@H](O)CC[C@]4(C)[C@@H]3CC[C@]12C
inactive: [1] | [2] | [3] | [4] | [5]

C[C@@H]1O[C@H]1P(=O)(O)O
inactive: [1] | [2] | [3] | [4] | [5]

CCNC(=O)[C@@H]1O[C@@H](n2cnc3c(N)ncnc32)[C@@H](O)[C@H]1O
inactive: [1] | [2] | [3] | [4] | [5]

CC(C)N[C@@H](C)Cc1ccc(I)cc1
inactive: [1] | [2] | [3] | [4] | [5]

N[C@H](Cn1ccc(=O)[nH]c1=O)C(=O)O
inactive: [1] | [2] | [3] | [4] | [5]

NC(=O)CN1C[C@@H](O)CC1=O
inactive: [1] | [2] | [3] | [4] | [5]

C[Se]C[C@@H](N)C(=O)O
inactive: [1] | [2] | [3] | [4] | [5]

Nc1ncnc2c1ncn2[C@@H]1O[C@@H](COP(=O)(O)CP(=O)(O)OP(=O)(O)O)[C@H](O)[C@@H]1O
inactive: [1] | [2] | [3] | [4] | [5]

CCCN1CC[C@@H]2c3cc(O)ccc3CC[C@H]21
inactive: [1] | [2] | [3] | [4] | [5]

N[C@H](Cc1ccc(N(CCCl)CCCl)cc1)C(=O)O
inactive: [1] | [2] | [3] | [4] | [5]

COC(=O)[C@H](N)CCCN=C(N)N[N+](=O)[O-]
inactive: [1] | [2] | [3] | [4] | [5]

CN1C[C@@H](CS(=O)(=O)N(C)C)C[C@H]2c3cccc4c3c(cn4C)C[C@@H]21
inactive: [1] | [2] | [3] | [4] | [5]

CC(=O)OCC1=C(C(=O)[O-])N2C(=O)[C@@H](NC(=O)CCC[C@@H](N)C(=O)[O-])[C@@H]2SC1.[Zn+2]
inactive: [1] | [2] | [3] | [4] | [5]

CCN(CC)c1ncnc2c1ncn2[C@@H]1O[C@@H](COP(=O)(O)OP(=O)(O)C(Br)(Br)P(=O)(O)O)[C@H](O)[C@@H]1O
inactive: [1] | [2] | [3] | [4] | [5]

C[C@@]12CC[C@H]3[C@@H](CCC4=C(O)C(=O)CC[C@]43C)[C@H]1CCC2=O
inactive: [1] | [2] | [3] | [4] | [5]
